Reference: PubChem BioAssay (Tox21)
Values joined by “and” are separate entries in the source; they are usually repeats but may differ in a detail not shown here. Equal values may be shown once. Inconclusive results are not listed. Entries that show only a call come without a potency. Some compounds were tested as several samples or in several runs, with calls that do not always agree. Active and inactive are the calls of the source. Unless noted, calls follow the shape of the full dose curve.

Assays:
[1] = Nuclear factor erythroid 2-related factor 2/antioxidant responsive element (Nrf2/ARE) small molecule agonists: qHTS cell viability counter screen in human keratinocytes (AID 1919968; active = well fitted curve in the direction sought with a large enough effect in the repeat runs; an effect the other way counts as inactive or inconclusive; also: nearly all actives have a fitted effect of over 55% in size)
In short: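 Cytotoxicity was multiplexed with the Nrf2/ARE luciferase assay in the same wells. Stably transfected HaCaT keratinocytes were treated with test compounds for 23 h at 37 C. Cell viability was then measured by CellTiter-Fluor fluorescence.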

[2] = Nuclear factor erythroid 2-related factor 2/antioxidant responsive element (Nrf2/ARE) small molecule agonists: luciferase reporter gene qHTS assay in human keratinocytes (AID 1919969); also: nearly all actives have a fitted effect of over 35% in size; also: potency is read from the fitted curve at half-maximal effect
[3] = biological target: KiSS-1 receptor (Homo sapiens) (UniProt Q969F8); assay: Human kisspeptin (KISS1R) small molecule agonists, calcium flux assay in KISS1R-HEK293 cells (AID 1920064; active = well fitted curve in the direction sought with a large enough effect in the repeat runs; an effect the other way counts as inactive or inconclusive)
In short: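 Agonist activity is monitored as intracellular calcium rise in engineered HEK293 cells carrying human KISS1R. Cells are dye-loaded for 1 h at 37 C before compound addition, and fluorescence is recorded for 3 min.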

[4] = G protein-coupled receptor (GPCR) small molecule agonists, calcium flux assay: HEK293 wild type cell line counter screen (AID 1920065)
In short: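 Seed cells, incubate 18 h (37 C, 5% CO2); add calcium dye, 1 h at 37 C; pin-transfer compounds, ATP control or DMSO; read fluorescence 480/540 nm each second for 3 min.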

[5] = p53 small molecule agonists, cell-based qHTS assay with human liver microsomes (AID 1963577); also: potency is read from the fitted curve at half-maximal effect
In short: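 Compounds act here after metabolic activation: human liver microsomes and NADPH, both at 0.5 mg/mL final, were co-added to p53RE-bla cells. Incubation ran 16 h at 37 C, followed by LiveBLAzer detection.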

[6] = p53 small molecule agonists, cell-based qHTS assay with rat liver microsomes (AID 1963578); also: potency is read from the fitted curve at half-maximal effect
In short: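 Read-out is beta-lactamase reporter fluorescence (LiveBLAzer, 2 h, room temperature, dark) in p53RE-bla cells treated 16 h at 37 C with compound, rat liver microsomes and NADPH, both 0.5 mg/mL final.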

[7] = p53 small molecule agonists, cell-based qHTS assay with human liver microsomes: qHTS cell viability counter screen (AID 1963579); also: nearly all actives have a fitted effect of over 45% in size
In short: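 Cells carrying the p53 response-element beta-lactamase reporter are treated for 16 h at 37 C with test compounds in the presence of human liver microsomes and NADPH (both 0.5 mg/mL final); ATP-based CellTiter-Glo luminescence then reports viability.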

[8] = p53 small molecule agonists, cell-based qHTS assay with rat liver microsomes: qHTS cell viability counter screen (AID 1963580); also: nearly all actives have a fitted effect of over 45% in size
In short: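 Cytotoxicity counter screen: intracellular ATP measured by CellTiter-Glo luminescence in the same wells as the beta-lactamase reporter read, on HCT-116 p53RE-bla cells exposed 16 h at 37 C to compounds with rat liver microsomes and NADPH, each 0.5 mg/mL final.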

[9] = p53 small molecule agonists, cell-based qHTS assay: qHTS cell viability counter screen (AID 1963581); also: nearly all actives have a fitted effect of over 45% in size
In short: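 Viability was counter-screened in parallel with the p53 agonist reporter by measuring intracellular ATP luminescence in the same HCT-116 p53RE-bla wells after 16 h compound treatment at 37 C.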

[10] = p53 small molecule agonists, cell-based qHTS assay (AID 1963582; active = well fitted activation curve with a large enough effect in the signal ratio in the repeat runs, not every such curve was filed as active; the % refers to the signal ratio)
In short: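 Cells carrying a p53-responsive bla reporter are treated with test compounds for 16 h at 37 C; beta-lactamase activity is then detected with LiveBLAzer B/G FRET substrate after 2 h at room temperature.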

[11] = biological target: 5-hydroxytryptamine receptor 2A (Homo sapiens) (UniProt P28223); assay: 5-hydroxytryptamine receptor 2A (HTR2A) small molecule antagonists, cell-based qHTS assay (AID 1963586); also: nearly all actives have a fitted effect of over 45% in size; also: potency is read from the fitted curve at half-maximal effect
In short: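 CHO cells stably expressing human HTR2A were plated for 18 h at 37 C, then loaded with calcium dye for 1 h. Compounds were preincubated 5 min at room temperature before DOI (4 nM solution) was added. Kinetic fluorescence was read for 3 min.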

[12] = biological target: 5-hydroxytryptamine receptor 2A (Homo sapiens) (UniProt P28223); assay: 5-hydroxytryptamine receptor 2A (HTR2A) small molecule agonists, cell-based qHTS assay (AID 1963587); also: nearly all actives have a fitted effect of over 30% in size
In short: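 CHO cells stably expressing human HTR2A, plated 18 h, loaded with calcium dye 1 h at 37 C. Agonist mode: compounds added and intracellular calcium fluorescence recorded kinetically for 2 min at 1 sec intervals.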

[13] = biological target: Muscarinic acetylcholine receptor M1 (Homo sapiens) (UniProt P11229); assay: Cholinergic receptor muscarinic 1 (CHRM1) small molecule agonists, cell-based qHTS assay (AID 1963589); also: nearly all actives have a fitted effect of over 35% in size
In short: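 Cells were plated and incubated 18 h at 37 C/5% CO2, loaded with calcium dye for 1 h at 37 C, then treated with compounds in DMSO. Fluorescence was recorded kinetically at 1 sec intervals.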

[14] = cAMP Responsive Elements (CRE) small molecule agonists, cell-based qHTS assay (AID 1963590)
In short: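 Cells carrying a CRE-driven beta-lactamase reporter (HEK 293T) are seeded, incubated overnight (18 h), and treated with test compounds for 3 h at 37 C; reporter activity is then detected with a FRET substrate after 2 h at room temperature.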

[15] = cAMP Responsive Elements (CRE) small molecule antagonists, cell-based qHTS assay (AID 1963591; active = well fitted inhibition curve with a large enough effect in the signal ratio in the repeat runs, not every such curve was filed as active; the % refers to the signal ratio)
In short: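 Cells (CRE-bla HEK 293T, DMEM with 10% dialyzed FBS and 25 mM HEPES) are seeded and incubated 18 h. Compounds are added with NKH477 agonist at 0.25 uM final for 3 h, then FRET substrate for 2 h.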

[16] = biological target: Beta-2 adrenergic receptor (Homo sapiens) (UniProt P07550); assay: Adrenergic beta2 receptor (ADRB2) small molecule antagonists, cell-based qHTS assay (AID 1963592); also: series mostly up to about 92 µM; nearly all actives have a fitted effect of over 50% in size
In short: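 Assay format: CHO-ADRB2 cells, 18-20hr seeding at 37C/5% CO2, then compound plus 1nM isoproterenol agonist mix for 0.5hr RT. Homogeneous time-resolved fluorescence cAMP detection after 1hr, expressed as 665/615 nm ratio.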

[17] = biological target: Beta-2 adrenergic receptor (Homo sapiens) (UniProt P07550); assay: Adrenergic beta2 receptor (ADRB2) small molecule agonists, cell-based qHTS assay (AID 1963593);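 also: CHO cells stably overexpressing human ADRB2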
In short: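 CHO cells stably over-expressing ADRB2 were plated overnight at 37C, then dosed with compounds plus a stimulation mix containing 100uM IBMX and 25uM Ro-20-1724 for 0.5hr at room temperature. cAMP was measured by HTRF competition, 1hr.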

[18] = biological target: D(2) dopamine receptor (Homo sapiens) (UniProt P14416); assay: Dopamine D2 receptor (DRD2) small molecule antagonists, cell-based qHTS assay (AID 1963595; active = well fitted inhibition curve with a large enough effect in the signal ratio in the repeat runs, with a control signal flat; the % refers to the signal ratio)
In short: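 In this cell-based antagonist screen, compounds act for 10 min at room temperature before a 30 min challenge with 12 nM quinpirole and 200 nM NKH477. cAMP is quantified by HTRF competition in DRD2-HEK293 cells containing 0.1 mM Ro20-1724.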

[19] = biological target: D(2) dopamine receptor (Homo sapiens) (UniProt P14416); assay: Dopamine D2 receptor (DRD2) small molecule agonists, cell-based qHTS assay (AID 1963594); also: nearly all actives have a fitted effect of over 35% in size
In short: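 HEK293 cells stably expressing human DRD2, pre-treated with PDE inhibitor Ro20-1724 (0.1 mM final) and compound 10 min at room temperature, then stimulated with NKH477 (200nM […]) for 30 min. cAMP read by HTRF (665/620 nm).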

[20] = biological target: Muscarinic acetylcholine receptor M1 (Homo sapiens) (UniProt P11229); assay: Cholinergic receptor muscarinic 1 (CHRM1) small molecule antagonists, cell-based qHTS assay (AID 1963588); also: nearly all actives have a fitted effect of over 40% in size
In short: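 Compounds were tested at 15 concentrations in three independent runs. Dye-loaded CHRM1-CHO cells were exposed 5 min at room temperature before stimulation by acetylcholine added at 50nM. Intracellular calcium was read kinetically on FDSS for 3 min.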

Chain of D(2) dopamine receptor (Homo sapiens) (P14416 whole entry, looked up): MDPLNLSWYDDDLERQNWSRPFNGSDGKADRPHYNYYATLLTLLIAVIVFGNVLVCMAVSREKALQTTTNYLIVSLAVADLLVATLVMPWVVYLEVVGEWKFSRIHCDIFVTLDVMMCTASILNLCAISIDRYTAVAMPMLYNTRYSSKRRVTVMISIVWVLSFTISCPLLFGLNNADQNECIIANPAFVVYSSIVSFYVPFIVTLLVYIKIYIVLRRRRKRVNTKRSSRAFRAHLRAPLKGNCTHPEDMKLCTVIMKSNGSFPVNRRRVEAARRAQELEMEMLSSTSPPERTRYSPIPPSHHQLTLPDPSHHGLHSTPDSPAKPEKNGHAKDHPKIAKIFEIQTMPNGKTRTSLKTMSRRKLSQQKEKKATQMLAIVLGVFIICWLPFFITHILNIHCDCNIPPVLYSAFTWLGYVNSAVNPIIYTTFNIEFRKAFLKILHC
Chain of 5-hydroxytryptamine receptor 2A (Homo sapiens) (P28223 whole entry, looked up): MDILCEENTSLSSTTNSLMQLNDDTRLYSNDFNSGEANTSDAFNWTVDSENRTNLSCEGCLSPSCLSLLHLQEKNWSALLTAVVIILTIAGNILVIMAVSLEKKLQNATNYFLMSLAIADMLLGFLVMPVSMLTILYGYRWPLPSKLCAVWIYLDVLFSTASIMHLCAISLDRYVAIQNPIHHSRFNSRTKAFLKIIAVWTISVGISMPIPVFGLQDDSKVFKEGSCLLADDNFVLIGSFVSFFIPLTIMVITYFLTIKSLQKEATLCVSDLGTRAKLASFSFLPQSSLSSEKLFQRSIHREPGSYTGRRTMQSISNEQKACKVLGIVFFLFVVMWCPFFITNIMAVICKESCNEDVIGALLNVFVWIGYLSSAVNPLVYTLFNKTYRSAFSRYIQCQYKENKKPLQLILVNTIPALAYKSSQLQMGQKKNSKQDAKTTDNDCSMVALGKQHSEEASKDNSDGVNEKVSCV
Chain of Beta-2 adrenergic receptor (Homo sapiens) (P07550 whole entry, looked up): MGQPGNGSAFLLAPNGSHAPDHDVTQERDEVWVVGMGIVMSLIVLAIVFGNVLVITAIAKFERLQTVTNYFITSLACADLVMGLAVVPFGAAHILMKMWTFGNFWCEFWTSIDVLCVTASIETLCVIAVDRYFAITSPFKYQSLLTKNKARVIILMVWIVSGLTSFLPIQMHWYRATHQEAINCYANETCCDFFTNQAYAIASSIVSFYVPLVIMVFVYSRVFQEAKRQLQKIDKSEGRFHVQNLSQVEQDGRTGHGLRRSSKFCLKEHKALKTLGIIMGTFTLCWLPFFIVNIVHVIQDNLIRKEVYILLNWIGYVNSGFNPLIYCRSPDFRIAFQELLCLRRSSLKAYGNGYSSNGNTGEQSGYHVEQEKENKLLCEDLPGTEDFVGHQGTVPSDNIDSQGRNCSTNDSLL
Chain of KiSS-1 receptor (Homo sapiens) (Q969F8 whole entry, looked up): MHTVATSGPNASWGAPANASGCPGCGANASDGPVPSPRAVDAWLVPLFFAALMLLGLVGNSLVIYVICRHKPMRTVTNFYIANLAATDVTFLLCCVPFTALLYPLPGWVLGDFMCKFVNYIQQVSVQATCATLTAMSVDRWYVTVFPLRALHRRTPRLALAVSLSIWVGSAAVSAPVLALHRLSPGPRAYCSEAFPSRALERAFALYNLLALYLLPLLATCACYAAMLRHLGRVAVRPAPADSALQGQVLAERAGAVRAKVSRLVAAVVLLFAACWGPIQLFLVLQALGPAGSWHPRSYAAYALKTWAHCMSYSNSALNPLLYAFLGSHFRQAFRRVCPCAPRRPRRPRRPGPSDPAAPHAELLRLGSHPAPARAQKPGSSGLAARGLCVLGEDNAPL
Chain of Muscarinic acetylcholine receptor M1 (Homo sapiens) (P11229 whole entry, looked up): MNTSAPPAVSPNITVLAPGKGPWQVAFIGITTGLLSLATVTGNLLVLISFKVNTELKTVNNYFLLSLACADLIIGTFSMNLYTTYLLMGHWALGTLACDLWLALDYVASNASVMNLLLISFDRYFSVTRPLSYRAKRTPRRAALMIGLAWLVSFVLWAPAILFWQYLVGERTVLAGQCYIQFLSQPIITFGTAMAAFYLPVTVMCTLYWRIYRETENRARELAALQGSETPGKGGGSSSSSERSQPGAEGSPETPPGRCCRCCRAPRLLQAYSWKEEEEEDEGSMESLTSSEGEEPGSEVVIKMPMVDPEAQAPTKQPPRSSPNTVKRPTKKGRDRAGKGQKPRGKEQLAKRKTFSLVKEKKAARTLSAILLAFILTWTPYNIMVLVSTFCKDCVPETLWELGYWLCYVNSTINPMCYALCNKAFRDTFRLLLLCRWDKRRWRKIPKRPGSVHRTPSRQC

Row | Compound | Potency [1] | Potency [2] | Potency [3] | Potency [4] | Potency [5] | Potency [6] | Potency [7] | Potency [8] | Potency [9] | Potency [10] | Potency [11] | Potency [12] | Potency [13] | Potency [14] | Potency [15] | Potency [16] | Potency [17] | Potency [18] | Potency [19] | Potency [20]
1 | c1coc(CNc2ncnc3nc[nH]c23)c1 | inactive | inactive | inactive | inactive | inactive | inactive | inactive | inactive | inactive | inactive | inactive | inactive | inactive | inactive | inactive | inactive | inactive | inactive |  | 
2 | COCc1ccc(COC)cc1 | inactive | inactive | inactive | inactive | inactive | inactive | inactive | inactive | inactive | inactive | inactive | inactive | inactive | inactive | inactive | inactive | inactive | inactive | inactive | 
3 | Nc1nc(N)c2nc(-c3ccccc3)c(N)nc2n1 | inactive | inactive | inactive | inactive | 18.2 µM (active) | 29.2 µM (active) and 17.8 µM (active) | inactive |  | inactive |  |  |  |  |  |  | inactive | inactive | inactive | inactive | 
4 | Nc1c(Br)cc([N+](=O)[O-])cc1Br | inactive | inactive | inactive | inactive | inactive | inactive |  |  | inactive | inactive |  | inactive | inactive |  | inactive | inactive | inactive | inactive | inactive | inactive
5 | Cn1cnc([N+](=O)[O-])c1Sc1ncnc2nc[nH]c12 | inactive | 27.1 µM (active) and inactive | inactive | inactive | inactive | inactive | inactive | inactive | inactive |  |  |  |  | inactive | inactive | inactive |  | inactive | inactive | 
6 | CC(C)(C)c1nnc(NS(=O)(=O)c2ccc(N)cc2)s1 | inactive | inactive | inactive | inactive | inactive | inactive | inactive | inactive | inactive | inactive | 7.29 µM (active) |  | inactive | inactive | inactive | inactive |  | inactive | inactive | inactive
7 | CCC/C=C/CO | inactive | inactive | inactive | inactive | inactive | inactive | inactive |  | inactive |  |  |  | inactive | inactive | inactive | inactive | inactive | inactive | inactive | inactive
